A selection: hits, their analogues and other compounds. The true share with any hit is near 19%.
TDP1 cell CPT: qHTS for Inhibitors of human tyrosyl-DNA phosphodiesterase 1 (TDP1): qHTS in cells in presence of CPT | chicken DT40 Tdp1-/-;hTDP1 cells + 20 nM CPT, ATP luminescence, 48 h | 12% of 420,000 active | Potency, µM (highest dose often 46.2 µM), for inactives: at the highest dose activity change, negative = growth inhibition, hits mostly inhibitors; note: potency is the fitted concentration of half-maximal effect; nearly all actives have a fitted effect of over 55% in size
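Chicken DT40 Tdp1-/- cells stably complemented with human TDP1 were seeded at 400 cells/well in medium containing 20 nM camptothecin, exposed to pin-transferred compounds, and grown at 37 °C for at least 48 hr. Viability was read as ATP luminescence.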
HT1080NT lethal: qHTS for induction of synthetic lethality in tumor cells producing 2HG: qHTS for the HT-1080-NT fibrosarcoma cell line. 1.6% of 360,000 active. HT-1080-NT fibrosarcoma viability, CellTiter-Glo ATP luminescence, 48 h. Potency, µM (doses to about 46.1 µM), without a hit: at the highest dose activity, negative = less viability, hits mostly cytotoxic. AID 686970, 2013;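 note: NT is the 2HG producing partner of a matched IDH1 knockdown line; potency is the fitted concentration of half-maximal effect; 0% = DMSO-treated cells and -100% = media-only wells without cells; nearly all actives have a fitted effect of over 55% in size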
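HT-1080-NT fibrosarcoma cells (2HG-overproducing), 750 cells/well in RPMI with 5% FBS, dosed after 2 h and incubated 48 h at 37C. CellTiter-Glo luminescence normalized to DMSO and no-cell wells; concentration-response curves fitted and classed.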
HT1080 IDH1KD tx: qHTS for induction of synthetic lethality in tumor cells producing 2HG: qHTS for the HT-1080-IDH1KD cell line; HT-1080 IDH1 knockdown viability, ATP luminescence, 48 h; Potency, µM (top dose mostly 46.1 µM), inactives show at the top dose activity, negative = toxicity, hits mostly cytotoxic; 2% of 360,000 active; AID 686971, 2013;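 note: potency is the fitted concentration of half-maximal effect; 0% = DMSO wells and -100% = cell-free medium wells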
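CellTiter-Glo luminescence after 48 h compound exposure at 37 degrees C of IDH1-knockdown HT-1080 cells in 5% FBS RPMI. %Activity scaled between DMSO wells and cell-free media wells, with curves fitted and assigned curve classes.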
IL1B secr inh: qHTS for Inhibitors of Inflammasome Signaling: IL-1-beta AlphaLISA Primary Screen. THP-1 LPS/ATP IL-1B secretion, AlphaLISA, 16 h; active compounds read low. activity change, % at 57.5 µM. 4.7% of 360,000 active; in the data active = activity change below about -50%; inconclusive = mostly about -30% to -49%
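Secreted IL-1B measured by AlphaLISA bead assay after 16 h compound exposure of THP-1 cells; compounds (final up to 57.5 uM) added 1 h before LPS (250 ng/mL) and ATP (1.25 mM) stimulation; lower signal means less secretion.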
DT40 TDP1 no CPT: qHTS for Inhibitors of human tyrosyl-DNA phosphodiesterase 1 (TDP1): qHTS in cells in absence of CPT | DT40 Tdp1-/- hTDP1 cells, no CPT, ATP luminescence, 48 h | Potency, µM (series often up to 46.2 µM), for inactives: at the top dose activity change, negative = growth inhibition, hits mostly inhibitors | 15% of 420,000 active; note: potency is the fitted concentration of half-maximal effect; nearly all actives have a fitted effect of over 55% in size
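Readout: luminescence from CellTiter-Glo after 30 min in the dark at RT. Cells: DT40 Tdp1-/- with stable hTDP1, 400/well. Exposure: compounds alone, ≥48 hr, 37 °C.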
Numbers without * were called inactive; ? = inconclusive; · = no result shown; ! = not active in a repeat; [ ] = remark or other dose. Unless noted, calls come from the whole dose curve; as a rule, active = well fitted curve in the direction sought with a large enough effect; inconclusive = small, poorly fitted or top-dose-only effect, or another doubt; inactive = no such curve, though single readings can be large; an effect the other way counts as inactive or inconclusive. Unless noted, % is set by controls: 0 for no effect and ±100 for the full control effect.

SMILES	TDP1 cell CPT	HT1080NT lethal	HT1080 IDH1KD tx	IL1B secr inh	DT40 TDP1 no CPT
CC1(C)CC(=O)C2=C(C1)N(CC1CCCO1)C(=O)C2(NC(=O)c1cccnc1)C(F)(F)F (configuration not stated)	-7%	-4%	3%	11	-1%
Cc1nn(-c2ccccn2)c2c1-c1nc(N3CCOCC3)ncc1CC2	18µM*	-3%	2%	-8	23µM*
N#Cc1cccc(C(c2nnnn2C2CCCC2)N2CCCCCC2)c1 (configuration not stated)	?	-6%	-17%	-18	?
COc1ccc(-c2csc(NC(=S)NC(=O)c3ccc(S(=O)(=O)N(C)C)cc3)n2)cc1OC	?	?	?	29	?
Cc1ccc(/C=C/c2nc3ccccc3s2)s1	-12%	-1%	?	-1	-25%
Cc1c(C)c2ccc(OCC(=O)NCCN3CCOCC3)c(C)c2oc1=O	7%	14%	13%	0	2%
SCc1nc2ccccc2[nH]1	?	·	·	·	10µM*
CCc1ccc(NC(=O)CSc2nc3ccccc3nc2N2CCCCC2)cc1	?	10%	4%	32	10µM*
CCN(CC)CCCC(C)Nc1nccc2c(Cl)cccc12 (configuration not stated)	21µM*	?	?	?	?
COc1ccc(N2CCN(c3nc4c(c(=O)n(C)c(=O)n4C)n3CCCc3ccccc3)CC2)cc1	?	20%	14%	32	-11%
Clc1ccc(NNc2ccnc3cc(Cl)ccc23)cc1	?	-4%	-2%	-30	?
Cc1cccc(C(=O)Nc2ccccc2OCc2cc(=O)n3ccccc3n2)c1	-11%	·	·	·	-12%
COc1ccc(-c2cn[nH]c2-c2ccc(OCc3ccc([N+](=O)[O-])cc3)cc2O)cc1	?	0%	-20%	-56*	16µM*
CCOc1ccc2oc(C(=O)NC3CCN(Cc4ccccc4)CC3)c(C)c2c1	3.7µM*	?	?	-64*	5.2µM*
Cc1ccc2c(cnn2C(=O)CCC(=O)NCc2cccc(Cl)c2)c1	-15%	11%	11%	21	1%
COc1ccccc1NS(=O)(=O)c1cccc(NC(=O)c2cc3ccccc3oc2=O)c1	?	-3%	0%	22	18µM*
C/C(=N\NC(=O)CSCc1ccccc1Cl)c1cc(O)ccc1O	6.5µM*	-17%	-17%	40	5.2µM*
Cc1ccc(CCN=c2c([N+](=O)[O-])nn(-c3ccccc3)n2O)cc1	?	8%	5%	?	?
Cc1ccc2c(=O)cc(C(=O)N(Cc3ccccc3Cl)C3CCS(=O)(=O)C3)oc2c1 (configuration not stated)	-27%	·	·	·	?
COc1ccc(-c2nnn(CC(=O)N(CC(=O)NCCC(C)C)Cc3cccs3)n2)cc1OC	?	5%[9.24 µM]	-23%	19	?
OCCNc1ncnc2c1ncn2[C@H]1CN(Cc2ccncc2)C[C@@H](CO)O1	-8%	10%	22%	-89*	2%
CCC(c1nnnn1-c1c(C)cccc1C)N1CCN(c2cccc(C(F)(F)F)n2)CC1 (configuration not stated)	?	-5%	-2%	71	15µM*
CCOc1ccc(CCN2C(=O)C(=O)N([C@@H](CC(C)C)CN3CCC[C@H]3CN3C(=O)C(=O)NC[C@@H]3CC(C)C)C[C@@H]2Cc2ccccc2)cc1	?	15%	14%	-92*	?
CCOC(=O)C1CCN(C(=O)C2CCN(S(=O)(=O)c3cccc4nsnc34)CC2)CC1	?	-1%	10%	2	-3%
CCOC(=O)[C@]12CCCC=C1N(CCC1=CCCCC1)C(=O)[C@H](CC(=O)N1CCN(C(=O)C3CC3)CC1)C2	?	10%	-17%	-21	?
SMILES	TDP1 cell CPT	HT1080NT lethal	HT1080 IDH1KD tx	IL1B secr inh	DT40 TDP1 no CPT
COc1cn(-c2ccccc2)nc1C(=O)NCc1ccc(C)cc1	3%	-10%	-4%	-13	?
COc1ccc2cnn(-c3ccccc3C)c(=O)c2c1OC	10µM*	-12%	-8%	20	7.3µM*
COC(=O)C(Cc1cncn1COCc1ccccc1)NC(=O)OC(C)(C)C (configuration not stated)	10%	18%	24%	2	15%
O=Cc1c(NC2CCCCC2)c2ccccc2[nH]c1=O	4%	-1%	3%	-9	-16%
O=C(Nc1ccc(F)c(Cl)c1)c1ccc2c(=O)n3c(nc2c1)CCCCC3	16µM*	-4%	-25%	-10	21µM*
C/C=C/c1cccc(-c2nc(C(=O)NC3CCCC3)cc3c2[C@@H](CCO)N(S(=O)C(C)(C)C)C3)c1 (some centres not stated)	26µM*	-13%	2%	-4	18µM*
CCCCN(CC)C(=O)CSc1nc2n[nH]c(C)c2c(=N)n1-c1cccc(Cl)c1	12µM*	·	·	·	10µM*
O=C(c1cc(COc2ccc3ncccc3c2)on1)N1CCCC1	7.3µM*	21µM*	15µM*	11	6.5µM*
O=C(NC(c1ccc(F)cc1)c1cnccn1)C1CCN(CCOc2ccc(Cl)cc2Cl)CC1 (configuration not stated)	?	?	?	·	16µM*
Cc1cn(C2OC(COC(=O)c3ccccc3)C(OC(=O)c3ccccc3)C2OC(=O)c2ccccc2)c(=O)[nH]c1=O (configuration not stated)	23µM*	-29%	?	-15	?
COC(=O)[C@@]1(Sc2ccc(C)cc2)CC(=O)N(c2ccc(Cl)cc2)[C@@H]1c1ccccc1	?	16%	9%	18	21µM*
O=C(Nc1ccccc1F)c1coc(=O)c(Br)c1	0.52µM*	2%	7%	0	1.6µM*
O=C(Nc1ccc2nc(-c3cccnc3)[nH]c2c1)C1CCCCC1	?	?	?	26	15µM*
